The supplement of paper PMC9262897, “Low-cost anti-mycobacterial drug discovery using engineered E. coli” (Nature Communications, 2022)
Counter-ions that a name gives are not always drawn. ± gives the standard deviation of the averaged measurements.

What was measured:
Assay in all cases: growth (OD600 after 10 h); higher = more growth (less inhibition)
[1] = tested on: E. coli TESEC Alr+ wild-type control; conditions: compound 0.1 mM; raw OD600 reference: median of DMSO wells 0.241, cell-free background 0.041
Procedure: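 TESEC Mtb Alr E. coli, or the Alr+ wild-type control, in 384-well plates with Prestwick library compounds at 0.1 mM and 1% DMSO, across arabinose induction levels of 1E3 to 1E7 nM. Growth is read as OD600 after 10 h at 37 °C in triplicate biological replicates.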

E. coli TESEC Mtb Asd = conditions: compound 0.1 mM
Procedure: (§1)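 TESEC E. coli strains in which the native enzyme is deleted and replaced by arabinose-inducible Mtb Asd, DapB, CysH or TrpD, each grown in its selective medium. Strains were screened against the Prestwick library at 0.1 mM and 1% DMSO in 384-well format at low and high arabinose induction. Growth is read as OD600 after 10 h in triplicate.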

E. coli TESEC Mtb DapB = conditions: compound 0.1 mM
Procedure: as §1

[2] = tested on: E. coli TESEC Alr+ wild-type control; conditions: compound 0.1 mM; raw OD600 reference: median of DMSO wells 0.49, cell-free background 0.052
Procedure: (§2)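 TESEC Mtb Alr E. coli (ΔaraC ΔtolC ΔentC Δalr ΔdadX, arabinose-inducible Mtb Alr) or the Alr+ wild-type control strain, grown in defined M9-fructose medium without D-alanine in 96-well plates with Prestwick library compounds at 0.1 mM and 1% DMSO. Low Alr induction is 0.1 µM arabinose and high induction is 10 mM arabinose.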

E. coli TESEC Mtb Alr = conditions: compound 0.1 mM
Procedure: as §2

[3] = arabinose induction (level): High, raw OD600 reference: median of DMSO wells 0.331, cell-free background 0.041
[4] = arabinose induction (level): Low, raw OD600 reference: median of DMSO wells 0.417, cell-free background 0.041
[5] = arabinose induction (level): High, raw OD600 reference: median of DMSO wells […], cell-free background 0.041
[6] = arabinose induction (level): Low, raw OD600 reference: median of DMSO wells 0.227, cell-free background 0.041
[7] = arabinose 100 nM, raw OD600 reference: median of DMSO wells 0.413, cell-free background 0.052
[8] = arabinose 10000000 nM, raw OD600 reference: median of DMSO wells […], cell-free background 0.052

SMILES	growth [1]	growth (E. coli TESEC Mtb Asd; [3])	growth (E. coli TESEC Mtb Asd; [4])	growth (E. coli TESEC Mtb DapB; [5])	growth (E. coli TESEC Mtb DapB; [6])	growth [2]	growth (E. coli TESEC Mtb Alr; [7])	growth (E. coli TESEC Mtb Alr; [8])
Cc1ccccc1OCC(O)CO (stereo not given) [Mephenesin]	0.258 ± 0.0026	0.416 ± 0.023	0.45 ± 0.025	0.197 ± 0.0078	0.239 ± 0.02	0.494 ± 0.1	0.413 ± 0.0097	0.373 ± 0.0043
CC1(C)O[C@@H]2C[C@H]3[C@@H]4CCC5=CC(=O)CC[C@]5(C)[C@@]4(F)[C@@H](O)C[C@]3(C)[C@]2(C(=O)CCl)O1 [Halcinonide]	0.215 ± 0.022	0.258 ± 0.052	0.36 ± 0.049	0.188 ± 0.003	0.22 ± 0.0073	0.442 ± 0.032	0.413 ± 0.021	0.256 ± 0.019
O=c1[nH]c(=O)n([C@H]2C[C@H](O)[C@@H](CO)O2)cc1F [Floxuridine]	0.0553 ± 0.00059	0.088 ± 0.0059	0.0873 ± 0.011	0.129 ± 0.0019	0.165 ± 0.0032	0.356 ± 0.0098	0.387 ± 0.0052	0.0748 ± 0.0061
Nc1nc(O)c2ncn(CCC(CO)CO)c2n1 [Penciclovir]	0.25 ± 0.0069	0.228 ± 0.033	0.329 ± 0.033	0.226 ± 0.013	0.244 ± 0.02	0.455 ± 0.03	0.411 ± 0.0086	0.36 ± 0.021
CN(C)C(=N)NC(=N)N [Metformin hydrochloride]	0.253 ± 0.0099	0.372 ± 0.032	0.404 ± 0.032	0.218 ± 0.037	0.235 ± 0.043	0.447 ± 0.052	0.404 ± 0.015	0.349 ± 0.032
CNCC[C@@H](Oc1ccccc1C)c1ccccc1 [Tomoxetine hydrochloride]	0.216 ± 0.0098	0.205 ± 0.024	0.294 ± 0.021	0.18 ± 0.0036	0.263 ± 0.047	0.441 ± 0.016	0.407 ± 0.0067	0.326 ± 0.018
CCOC(=O)Nc1ccc2c(c1)N(C(=O)CCN1CCOCC1)c1ccccc1S2 [Moricizine hydrochloride]	0.157 ± 0.0017	0.175 ± 0.018	0.228 ± 0.083	0.168 ± 0.0088	0.199 ± 0.022	0.354 ± 0.0077	0.3937 ± 0.0035	0.258 ± 0.022
CN[C@H](CC(C)C)C(=O)N[C@H]1C(=O)N[C@@H](CC(N)=O)C(=O)N[C@H]2C(=O)N[C@H]3C(=O)N[C@H](C(=O)N[C@H](C(=O)O)c4cc(O)cc(O)c4-c4cc3ccc4O)[C@H](O)c3ccc(c(Cl)c3)Oc3cc2cc(c3O[C@@H]2O[C@H](CO)[C@@H](O)[C@H](O)[C@H]2O[C@H]2C[C@](C)(N)[C@H](O)[C@H](C)O2)Oc2ccc(cc2Cl)[C@H]1O [Vancomycin hydrochloride]	0.0502 ± 0.0016	0.0662 ± 0.0062	0.0563 ± 0.011	0.0659 ± 0.0035	0.0604 ± 0.0036	0.0581 ± 0.0048	0.217 ± 0.15	0.0507 ± 0.00062
CCN(CC)CCOC(=O)C(c1ccccc1)c1ccccc1 [Adiphenine hydrochloride]	0.222 ± 0.0088	0.197 ± 0.033	0.382 ± 0.069	0.165 ± 0.0095	0.223 ± 0.046	0.494 ± 0.04	0.414 ± 0.0051	0.313 ± 0.051
O=C1O[C@H]([C@@H](O)CO)C(O)=C1O [Ascorbic acid]	0.255 ± 0.0052	0.374 ± 0.076	0.445 ± 0.06	0.187 ± 0.0051	0.209 ± 0.0043	0.483 ± 0.056	0.387 ± 0.024	0.35 ± 0.028
CC1CS(=O)(=O)CCN1/N=C/c1ccc([N+](=O)[O-])o1 (stereo not given) [Nifurtimox]	0.04547 ± 0.00025	0.212 ± 0.049	0.237 ± 0.017	0.188 ± 0.029	0.251 ± 0.019	0.354 ± 0.021	0.0469 ± 0.00035	0.0644 ± 0.012
C#C[C@]1(O)CC[C@H]2[C@@H]3[C@H](C)CC4=C(CCC(=O)C4)[C@H]3CC[C@@]21C [Tibolone]	0.141 ± 0.0097	0.167 ± 0.036	0.316 ± 0.047	0.17 ± 0.0045	0.172 ± 0.0081	0.393 ± 0.015	0.362 ± 0.046	0.137 ± 0.003
C#C[C@]1(O)CC[C@H]2[C@@H]3CCC4=CC(=O)CC[C@@H]4[C@H]3CC[C@@]21C [Norethindrone]	0.196 ± 0.042	0.286 ± 0.041	0.362 ± 0.058	0.183 ± 0.0096	0.21 ± 0.042	0.427 ± 0.016	0.397 ± 0.0089	0.233 ± 0.014
CC[C@H](C)C(=O)O[C@H]1C[C@H](O)C=C2C=C[C@H](C)[C@H](CC[C@@H](O)C[C@@H](O)CC(=O)O)[C@H]21 [Pravastatin]	0.229 ± 0.013	0.323 ± 0.015	0.37 ± 0.059	0.209 ± 0.0069	0.225 ± 0.025	0.455 ± 0.03	0.4188 ± 0.0036	0.337 ± 0.026
COc1ccc([C@@H]2CC(=O)c3c(O)cc(O[C@@H]4O[C@H](CO[C@@H]5O[C@@H](C)[C@H](O)[C@@H](O)[C@H]5O)[C@@H](O)[C@H](O)[C@H]4O)cc3O2)cc1O [Hesperidin]	0.223 ± 0.0074	0.22 ± 0.035	0.284 ± 0.06	0.188 ± 0.011	0.251 ± 0.034	0.521 ± 0.053	0.407 ± 0.0099	0.388 ± 0.028
c1ccc(CC2=NCCN2)cc1 [Tolazoline hydrochloride]	0.2459 ± 0.0022	0.264 ± 0.08	0.435 ± 0.036	0.191 ± 0.017	0.256 ± 0.052	0.493 ± 0.064	0.413 ± 0.007	0.364 ± 0.012
CCN(CC)CCNC(C(=O)OCCC(C)C)c1ccccc1 (stereo not given) [Camylofine chlorhydrate]	0.198 ± 0.0073	0.228 ± 0.046	0.372 ± 0.11	0.153 ± 0.013	0.171 ± 0.016	0.559 ± 0.084	0.406 ± 0.012	0.341 ± 0.012
CC[C@H](C)C(=O)O[C@H]1CCC=C2C=C[C@H](C)[C@H](CC[C@@H]3C[C@@H](O)CC(=O)O3)[C@H]21 [Mevastatin]	0.15 ± 0.0081	0.135 ± 0.036	0.148 ± 0.012	0.171 ± 0.054	0.134 ± 0.0085	0.41 ± 0.019	0.406 ± 0.021	0.214 ± 0.028
C[C@@H]1NC(=O)NC1=O [Methylhydantoin-5-(L)]	0.236 ± 0.0048	0.427 ± 0.024	0.44 ± 0.036	0.192 ± 0.013	0.245 ± 0.022	0.49 ± 0.056	0.411 ± 0.016	0.352 ± 0.014
CN(C)CCCOc1nn(Cc2ccccc2)c2ccccc12 [Benzydamine hydrochloride]	0.183 ± 0.0043	0.193 ± 0.043	0.348 ± 0.023	0.192 ± 0.023	0.216 ± 0.051	0.452 ± 0.0099	0.404 ± 0.0075	0.283 ± 0.021
Cn1c(=O)c2c(ncn2CC(O)CO)n(C)c1=O (stereo not given) [Diprophylline]	0.253 ± 0.0057	0.367 ± 0.021	0.452 ± 0.052	0.206 ± 0.0061	0.24 ± 0.017	0.45 ± 0.05	0.421 ± 0.0097	0.313 ± 0.057
CCN(CC)C(C)CN1c2ccccc2Sc2ccccc21 (stereo not given) [Ethopropazine hydrochloride]	0.17 ± 0.0058	0.156 ± 0.031	0.289 ± 0.03	0.2149 ± 0.0019	0.236 ± 0.015	0.469 ± 0.026	0.413 ± 0.0094	0.333 ± 0.014
CC[C@@H](CO)NCCN[C@@H](CC)CO [Ethambutol dihydrochloride]	0.25 ± 0.0032	0.353 ± 0.067	0.39 ± 0.091	0.19 ± 0.0055	0.2 ± 0.022	0.476 ± 0.06	0.411 ± 0.0072	0.366 ± 0.015
CCOc1ccc2nc(S(N)(=O)=O)sc2c1 [Ethoxzolamide]	0.2066 ± 0.0019	0.283 ± 0.04	0.368 ± 0.045	0.172 ± 0.0065	0.187 ± 0.017	0.552 ± 0.11	0.426 ± 0.0093	0.214 ± 0.13
CS(=O)(=O)Nc1ccc([N+](=O)[O-])cc1Oc1ccccc1 [Nimesulide]	0.1929 ± 0.00095	0.272 ± 0.088	0.329 ± 0.056	0.201 ± 0.0065	0.248 ± 0.091	0.3996 ± 0.002	0.359 ± 0.026	0.286 ± 0.01
NS(=O)(=O)c1cc2c(cc1Cl)NC(CC1CCCC1)NS2(=O)=O (stereo not given) [Cyclopenthiazide]	0.236 ± 0.0074	0.377 ± 0.063	0.314 ± 0.053	0.212 ± 0.0077	0.214 ± 0.0079	0.513 ± 0.035	0.375 ± 0.011	0.356 ± 0.0061
Cc1cc(NS(=O)(=O)c2ccc(N)cc2)no1 [Sulfamethoxazole]	0.252 ± 0.0032	0.404 ± 0.042	0.41 ± 0.063	0.185 ± 0.011	0.205 ± 0.024		0.432 ± 0.013	0.346 ± 0.005
C[C@H](N[C@@H](CCc1ccccc1)C(=O)O)C(=O)N1CCC[C@H]1C(=O)O [Enalaprilat dihydrate]	0.228 ± 0.0039	0.259 ± 0.063	0.31 ± 0.094	0.21 ± 0.013	0.216 ± 0.022		0.411 ± 0.011	0.308 ± 0.022
CC(C)Oc1ccc2c(=O)c(-c3ccccc3)coc2c1 [Ipriflavone]	0.196 ± 0.0047	0.345 ± 0.098	0.4 ± 0.021			0.464 ± 0.025	0.402 ± 0.014	0.285 ± 0.012
CN(C)CCCN1c2ccccc2Sc2ccc(Cl)cc21 [Chlorpromazine hydrochloride]	0.0844 ± 0.00072	0.0646 ± 0.0046	0.0699 ± 0.0027	0.13 ± 0.012	0.25 ± 0.08		0.425 ± 0.0072	0.0848 ± 0.022
